From the supplement of paper PMC10849652
Targets with a hit are over-represented here; the source holds about 8,800 in all. About 0.5% of all pairs of compound and target were hits.

Key:
Experiment in all cases: log2 fold change, soluble protein after heating vs DMSO (PISA); higher = thermal stabilisation; K562 lysate, 10 uM; active = over 0.2 and 3.5 SD of the protein, either way, in both replicates (recomputed)
[1] = compound: C=CC(=O)N1CCC[C@@H](n2nc(-c3ccc(Oc4ccccc4)cc3)c3c(N)ncnc32)C1 [ibrutinib]
Method in brief: (§1)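 K562 pellets were dounce-homogenised in PBS pH 7.4 with 1 mM MgCl2, and the crude extract at 1 mg/mL protein was treated with 10 μM compound for 30 min. Aliquots were heated for 3 min across 48°C-58°C, pooled, and brought to 0.5% NP-40 at 4°C; soluble protein was the supernatant after 21,000xg for 90 min. Soluble protein was quantified by TMTpro 16plex LC-MS/MS with channel sums equalised, and reported as log2 fold change in thermal stability against DMSO controls, with values from duplicates.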

[2] = compound: CC(=O)c1cnc2ccc(-c3cc(Cl)c(O)c(Cl)c3)nc2c1N[C@H]1CC[C@H](CN(C)C)CC1
Method in brief: as §1

[3] = compound: CC(C)(C)Cn1c(N)nc2ccc(-c3[nH]c(C(C)(C)C)nc3-c3ccc(F)cc3)nc21 [ralimetinib]
Method in brief: as §1

[4] = compound: CC(C)(O)CC(=O)NCCn1ccc2ncnc(Nc3ccc(Oc4cccc(C(F)(F)F)c4)c(Cl)c3)c21
Method in brief: as §1

[5] = compound: CC(C)C1=C2N=C(C=C(N2N=C1)NCC3=CC=CC=C3)NCCCCCCN
Method in brief: as §1

[6] = compound: CC1=C(C(CC(=O)N1)C2=CC=C(C=C2)C(F)(F)F)C(=O)NC3=C(C=C4C(=C3)C=NN4)F
Method in brief: as §1

[7] = compound: CC1=C(C2=C(C=C1)C(=O)C3=CC=CC=C3N2CCCN)C
Method in brief: as §1

[8] = compound: CC1=C(C=C(C=C1)NC(=O)C2=CC(=CC=C2)C(C)(C)C#N)NC3=CC4=C(C=C3)N=CN(C4=O)C
Method in brief: as §1

[9] = compound: CC1=C(C=C(C=C1)NC(=O)C2=CC(=CC=C2)N(C)C)NC(=O)C3=CC=C(C=C3)O
Method in brief: as §1

[10] = compound: CC1=CC=C(C=C1)SC2=C3C=C(SC3=CN=C2)C(=O)N
Method in brief: as §1

Measured: log2 fold change

IMPACT (UniProt Q9P2X3)
Sequence of UniProt Q9P2X3 (Q9P2X3 whole entry, looked up): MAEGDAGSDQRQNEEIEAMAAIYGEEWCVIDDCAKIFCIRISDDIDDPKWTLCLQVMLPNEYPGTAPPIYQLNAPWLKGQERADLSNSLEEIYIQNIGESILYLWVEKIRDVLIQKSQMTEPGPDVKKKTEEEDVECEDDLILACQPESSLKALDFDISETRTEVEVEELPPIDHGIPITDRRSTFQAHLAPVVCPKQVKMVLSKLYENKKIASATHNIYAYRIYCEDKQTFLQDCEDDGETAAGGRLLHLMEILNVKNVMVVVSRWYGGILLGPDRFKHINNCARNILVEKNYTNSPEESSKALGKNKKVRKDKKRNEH
inactive: [1] -0.19 | [2] -0.075 | [3] 0.061 | [4] 0.001 | [5] -0.065 | [6] 0.289 | [7] 0.034 | [8] 0.146 | [9] 0.14 | [10] -0.052

IMMT (UniProt Q16891)
inactive: [1] -0.015 | [2] 0.006 | [3] -0.018 | [4] -0.045 | [5] -0.017 | [6] -0.007 | [7] 0.038 | [8] 0.003 | [9] 0.011 | [10] 0.031

INF2 (UniProt Q27J81)
Sequence of UniProt Q27J81 (Q27J81 whole entry, looked up): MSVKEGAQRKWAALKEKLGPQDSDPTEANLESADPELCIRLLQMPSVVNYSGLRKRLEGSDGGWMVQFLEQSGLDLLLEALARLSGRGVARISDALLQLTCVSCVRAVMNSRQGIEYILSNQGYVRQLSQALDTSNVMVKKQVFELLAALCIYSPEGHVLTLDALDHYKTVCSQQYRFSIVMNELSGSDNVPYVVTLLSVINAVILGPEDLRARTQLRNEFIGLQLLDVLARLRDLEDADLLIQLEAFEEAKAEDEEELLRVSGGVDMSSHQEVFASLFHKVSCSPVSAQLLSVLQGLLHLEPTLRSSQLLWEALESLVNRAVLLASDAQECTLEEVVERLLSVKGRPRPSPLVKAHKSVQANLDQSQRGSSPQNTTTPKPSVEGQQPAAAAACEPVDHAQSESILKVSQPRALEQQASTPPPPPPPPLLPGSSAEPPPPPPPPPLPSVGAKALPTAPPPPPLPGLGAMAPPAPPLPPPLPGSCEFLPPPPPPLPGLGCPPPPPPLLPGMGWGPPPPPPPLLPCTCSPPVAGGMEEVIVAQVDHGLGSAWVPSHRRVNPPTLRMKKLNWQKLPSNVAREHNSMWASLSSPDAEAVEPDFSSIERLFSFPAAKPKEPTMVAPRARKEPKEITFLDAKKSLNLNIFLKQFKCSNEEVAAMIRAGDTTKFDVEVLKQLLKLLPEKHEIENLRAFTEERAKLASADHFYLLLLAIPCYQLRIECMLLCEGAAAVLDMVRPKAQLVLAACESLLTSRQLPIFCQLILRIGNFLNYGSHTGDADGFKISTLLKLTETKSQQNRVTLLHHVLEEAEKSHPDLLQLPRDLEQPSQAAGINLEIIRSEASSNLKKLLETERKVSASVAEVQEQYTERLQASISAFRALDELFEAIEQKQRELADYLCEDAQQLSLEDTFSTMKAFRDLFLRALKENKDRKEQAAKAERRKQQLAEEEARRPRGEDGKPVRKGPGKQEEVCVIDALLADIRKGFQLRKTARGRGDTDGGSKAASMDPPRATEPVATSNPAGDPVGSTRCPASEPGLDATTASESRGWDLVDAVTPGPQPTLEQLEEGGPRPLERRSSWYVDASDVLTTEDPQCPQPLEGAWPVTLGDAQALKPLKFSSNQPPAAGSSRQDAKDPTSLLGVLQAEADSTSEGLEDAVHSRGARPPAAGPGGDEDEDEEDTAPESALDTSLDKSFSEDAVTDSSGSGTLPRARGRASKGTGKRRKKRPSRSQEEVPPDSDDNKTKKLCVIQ
inactive: [1] 0.036 | [2] -0.007 | [3] 0.018 | [4] 0.049 | [5] -0.012 | [6] 0.004 | [7] 0.07 | [8] -0.004 | [9] -0.027 | [10] -0.015

HMGB1 (UniProt P09429)
Sequence of UniProt P09429 (P09429 whole entry, looked up): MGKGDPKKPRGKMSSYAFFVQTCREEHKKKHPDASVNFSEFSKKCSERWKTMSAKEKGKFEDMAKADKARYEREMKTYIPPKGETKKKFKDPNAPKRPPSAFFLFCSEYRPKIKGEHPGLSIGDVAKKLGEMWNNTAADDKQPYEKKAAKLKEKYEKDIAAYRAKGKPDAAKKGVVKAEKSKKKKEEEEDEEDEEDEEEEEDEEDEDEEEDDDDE
inactive: [1] -0.012 | [2] -0.013 | [3] -0.102 | [4] 0.057 | [5] 0.032 | [6] -0.022 | [7] -0.002 | [8] 0.036 | [9] -0.077 | [10] -0.098

ILK (UniProt Q13418)
inactive: [1] 0.017 | [2] 0.006 | [3] 0 | [4] -0.022 | [5] -0.007 | [6] 0.013 | [7] -0.02 | [8] 0.049 | [9] -0.001 | [10] 0.057

KBTBD2 (UniProt Q8IY47)
Sequence of UniProt Q8IY47 (Q8IY47 whole entry, looked up): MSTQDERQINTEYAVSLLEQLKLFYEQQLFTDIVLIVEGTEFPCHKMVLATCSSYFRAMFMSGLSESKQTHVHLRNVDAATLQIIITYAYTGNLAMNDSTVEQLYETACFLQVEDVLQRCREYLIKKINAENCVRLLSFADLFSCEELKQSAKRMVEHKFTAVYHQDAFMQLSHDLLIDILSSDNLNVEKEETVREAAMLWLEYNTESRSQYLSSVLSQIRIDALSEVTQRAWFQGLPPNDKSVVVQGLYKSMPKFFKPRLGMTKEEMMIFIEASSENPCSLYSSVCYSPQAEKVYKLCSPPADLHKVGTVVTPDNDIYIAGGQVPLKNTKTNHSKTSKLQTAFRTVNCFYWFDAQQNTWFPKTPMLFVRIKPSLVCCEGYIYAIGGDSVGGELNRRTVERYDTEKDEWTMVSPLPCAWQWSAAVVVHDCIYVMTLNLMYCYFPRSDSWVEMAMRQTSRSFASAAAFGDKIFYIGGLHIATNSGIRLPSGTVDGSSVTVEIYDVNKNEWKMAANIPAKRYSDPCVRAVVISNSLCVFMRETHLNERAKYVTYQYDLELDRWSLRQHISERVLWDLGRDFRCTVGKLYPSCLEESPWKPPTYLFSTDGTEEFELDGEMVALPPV
inactive: [1] -0.005 | [2] -0.039 | [3] -0.113 | [4] -0.227 | [5] 0 | [6] 0.001 | [7] -0.036 | [8] 0.116 | [9] 0 | [10] -0.041

GLUL (UniProt P15104)
inactive: [1] 0.031 | [2] 0.004 | [3] 0.006 | [4] -0.002 | [5] -0.008 | [6] 0.026 | [7] 0.023 | [8] -0.117 | [9] -0.011 | [10] 0.031

INPPL1 (UniProt O15357)
inactive: [1] 0.012 | [2] 0.02 | [3] 0.049 | [4] -0.013 | [5] 0.004 | [6] 0.011 | [7] -0.005 | [8] -0.001 | [9] 0.034 | [10] 0.014

HDGFL2 isoform 2 (UniProt Q7Z4V5)
inactive: [1] -0.033 | [2] -0.002 | [3] -0.01 | [4] -0.049 | [5] 0.011 | [6] -0.015 | [7] -0.026 | [8] 0.022 | [9] 0.021 | [10] -0.044

HELQ (UniProt Q8TDG4)
inactive: [1] 0.054 | [2] 0.072 | [3] -0.007 | [4] -0.017 | [5] -0.012 | [6] 0.203 | [7] 0.003 | [8] -0.036 | [9] 0.046 | [10] -0.002

HMGCS1 (UniProt Q01581)
inactive: [1] -0.012 | [2] -0.006 | [3] 0.012 | [4] -0.01 | [5] -0.001 | [6] -0.011 | [7] 0.013 | [8] -0.001 | [9] 0.006 | [10] 0.015

GMPS (UniProt P49915)
inactive: [1] -0.034 | [2] 0.003 | [3] 0.009 | [4] 0.013 | [5] 0.006 | [6] -0.032 | [7] 0.025 | [8] -0.024 | [9] 0.015 | [10] 0.02

HADH isoform 2 (UniProt Q16836)
Sequence of UniProt Q16836 (Q16836 whole entry, looked up): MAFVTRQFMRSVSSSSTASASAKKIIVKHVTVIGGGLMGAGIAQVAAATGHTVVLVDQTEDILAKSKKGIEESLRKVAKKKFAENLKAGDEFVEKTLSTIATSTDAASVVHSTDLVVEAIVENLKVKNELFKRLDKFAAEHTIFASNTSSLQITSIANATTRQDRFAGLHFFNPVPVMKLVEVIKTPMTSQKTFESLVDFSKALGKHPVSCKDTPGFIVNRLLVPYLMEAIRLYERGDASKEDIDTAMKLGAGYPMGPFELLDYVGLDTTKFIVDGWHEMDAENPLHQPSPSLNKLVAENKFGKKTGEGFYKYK
inactive: [1] -0.004 | [2] 0.02 | [3] -0.023 | [4] -0.011 | [5] -0.036 | [6] 0.013 | [7] -0.045 | [8] -0.039 | [9] 0.028 | [10] 0.004

GOLGA1 (UniProt Q92805)
inactive: [1] 0.128 | [2] 0.008 | [3] -0.024 | [4] -0.018 | [5] -0.019 | [6] 0.081 | [7] 0.027 | [8] -0.023 | [9] 0.019 | [10] 0.034

HNRNPL (UniProt P14866)
inactive: [1] -0.015 | [2] 0.012 | [3] 0.047 | [4] 0.046 | [5] 0.051 | [6] 0 | [7] 0.021 | [8] 0.001 | [9] 0.058 | [10] 0.032

HIST2H2BC (UniProt Q6DN03)
inactive: [1] 0.003 | [2] -0.052 | [3] -0.013 | [4] 0.003 | [5] -0.055 | [6] 0.066 | [7] 0.029 | [8] -0.001 | [9] 0.032 | [10] 0.031

GSTCD (UniProt Q8NEC7)
Sequence of UniProt Q8NEC7 (Q8NEC7 whole entry, looked up): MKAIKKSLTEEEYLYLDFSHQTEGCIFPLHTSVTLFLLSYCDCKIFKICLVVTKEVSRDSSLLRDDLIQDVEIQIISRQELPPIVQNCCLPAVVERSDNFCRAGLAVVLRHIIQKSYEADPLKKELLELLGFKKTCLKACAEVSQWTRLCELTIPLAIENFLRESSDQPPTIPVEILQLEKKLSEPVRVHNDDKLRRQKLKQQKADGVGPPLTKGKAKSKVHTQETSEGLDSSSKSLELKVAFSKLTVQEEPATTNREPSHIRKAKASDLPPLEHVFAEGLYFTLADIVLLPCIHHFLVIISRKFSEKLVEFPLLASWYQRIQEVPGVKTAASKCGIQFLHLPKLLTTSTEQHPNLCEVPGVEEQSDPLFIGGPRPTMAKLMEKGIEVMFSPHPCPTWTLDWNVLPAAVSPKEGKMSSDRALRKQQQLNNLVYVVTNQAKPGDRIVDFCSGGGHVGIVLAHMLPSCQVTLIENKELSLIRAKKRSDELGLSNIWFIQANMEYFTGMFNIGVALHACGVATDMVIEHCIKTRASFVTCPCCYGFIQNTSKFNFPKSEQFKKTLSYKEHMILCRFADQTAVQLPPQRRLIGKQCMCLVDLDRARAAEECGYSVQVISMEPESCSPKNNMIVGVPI
inactive: [1] 0.057 | [2] -0.01 | [3] 0.033 | [4] -0.023 | [5] -0.038 | [6] 0.044 | [7] -0.04 | [8] 0.051 | [9] -0.003 | [10] 0.011

HNRNPDL (UniProt O14979)
active: [2] -0.692
inactive: [1] 0 | [3] -0.027 | [4] 0.014 | [5] -0.011 | [6] 0.013 | [7] -0.016 | [8] 0.111 | [9] -0.011 | [10] 0

HDAC2 (UniProt Q92769)
Sequence of UniProt Q92769 (Q92769 whole entry, looked up): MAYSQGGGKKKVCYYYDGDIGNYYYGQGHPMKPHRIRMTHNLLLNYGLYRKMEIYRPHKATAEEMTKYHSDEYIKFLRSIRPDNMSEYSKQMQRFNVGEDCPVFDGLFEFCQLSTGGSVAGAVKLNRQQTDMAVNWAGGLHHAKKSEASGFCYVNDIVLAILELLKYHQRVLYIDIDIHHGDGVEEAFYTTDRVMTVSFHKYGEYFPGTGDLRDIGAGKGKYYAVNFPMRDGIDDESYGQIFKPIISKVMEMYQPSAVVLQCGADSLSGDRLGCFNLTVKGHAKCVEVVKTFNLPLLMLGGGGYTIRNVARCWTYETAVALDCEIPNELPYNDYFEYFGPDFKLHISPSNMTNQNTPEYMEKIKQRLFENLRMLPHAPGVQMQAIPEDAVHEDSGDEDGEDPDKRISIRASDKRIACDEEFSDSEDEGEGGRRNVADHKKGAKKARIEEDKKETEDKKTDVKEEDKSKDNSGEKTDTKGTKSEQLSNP
inactive: [1] 0 | [2] -0.008 | [3] -0.005 | [4] -0.029 | [5] -0.001 | [6] -0.013 | [7] -0.01 | [8] -0.025 | [9] -0.016 | [10] -0.013

GOLGA6B (UniProt A6NDN3)
inactive: [1] -0.034 | [2] 0.003 | [3] -0.047 | [4] -0.187 | [5] -0.057 | [6] -0.127 | [7] -0.114 | [8] 0.045 | [9] 0.066 | [10] 0

HAUS5 (UniProt O94927)
inactive: [1] 0 | [2] 0.002 | [3] 0.034 | [4] 0.017 | [5] 0.027 | [6] -0.027 | [7] 0 | [8] 0 | [9] 0.033 | [10] 0.021

HDAC1 (UniProt Q13547)
Sequence of UniProt Q13547 (Q13547 whole entry, looked up): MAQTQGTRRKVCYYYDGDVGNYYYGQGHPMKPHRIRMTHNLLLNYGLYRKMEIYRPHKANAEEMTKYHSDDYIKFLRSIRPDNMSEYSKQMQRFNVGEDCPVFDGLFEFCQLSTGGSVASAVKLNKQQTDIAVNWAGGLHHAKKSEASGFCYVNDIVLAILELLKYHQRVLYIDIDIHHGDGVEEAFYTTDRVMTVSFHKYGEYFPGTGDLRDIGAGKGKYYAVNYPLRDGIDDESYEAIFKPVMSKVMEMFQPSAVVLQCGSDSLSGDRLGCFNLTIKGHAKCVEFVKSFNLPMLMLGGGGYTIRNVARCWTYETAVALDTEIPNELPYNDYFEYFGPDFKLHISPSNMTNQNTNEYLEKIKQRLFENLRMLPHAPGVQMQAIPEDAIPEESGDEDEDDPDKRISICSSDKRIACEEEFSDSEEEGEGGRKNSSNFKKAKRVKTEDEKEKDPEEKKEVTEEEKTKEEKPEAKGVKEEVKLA
inactive: [1] -0.026 | [2] -0.001 | [3] 0.031 | [4] 0.01 | [5] -0.001 | [6] 0.001 | [7] -0.008 | [8] -0.022 | [9] 0.008 | [10] 0.011

IMMT (UniProt C9J406)
inactive: [1] 0.119 | [2] 0.046 | [3] 0.126 | [4] -0.14 | [5] -0.096 | [6] 0.099 | [7] -0.03 | [8] -0.002 | [9] 0.012 | [10] -0.015

HSD17B10 (UniProt Q99714)
inactive: [1] -0.012 | [2] -0.018 | [3] 0.004 | [4] -0.003 | [5] 0 | [6] -0.026 | [7] -0.031 | [8] -0.018 | [9] -0.007 | [10] -0.025

HDLBP, A0A024R4E5
inactive: [1] -0.034 | [2] -0.007 | [3] 0.029 | [4] -0.014 | [5] -0.012 | [6] 0.007 | [7] -0.004 | [8] -0.009 | [9] 0.042 | [10] 0.003

GTF2A1 (UniProt P52655)
Sequence of UniProt P52655 (P52655 whole entry, looked up): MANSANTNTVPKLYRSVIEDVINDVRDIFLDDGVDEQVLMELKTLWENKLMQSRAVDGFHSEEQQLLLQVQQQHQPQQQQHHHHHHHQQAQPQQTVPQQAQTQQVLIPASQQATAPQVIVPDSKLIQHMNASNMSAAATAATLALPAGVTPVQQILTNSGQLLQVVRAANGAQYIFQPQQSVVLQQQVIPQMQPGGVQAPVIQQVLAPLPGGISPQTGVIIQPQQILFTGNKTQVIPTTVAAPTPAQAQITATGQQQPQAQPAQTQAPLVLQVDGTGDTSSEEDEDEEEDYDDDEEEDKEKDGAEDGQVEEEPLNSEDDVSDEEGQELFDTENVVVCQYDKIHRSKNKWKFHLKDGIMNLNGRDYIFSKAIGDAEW
inactive: [1] -0.009 | [2] -0.046 | [3] 0.015 | [4] -0.016 | [5] -0.036 | [6] -0.069 | [7] -0.021 | [8] -0.013 | [9] 0.008 | [10] -0.014

INPP4A (UniProt Q96PE3)
inactive: [1] -0.166 | [2] 0.001 | [3] 0.061 | [4] -0.013 | [5] -0.034 | [6] 0.02 | [7] -0.086 | [8] 0.022 | [9] -0.053 | [10] -0.025

INTS14 (UniProt Q96SY0)
inactive: [1] -0.006 | [2] -0.008 | [3] 0.023 | [4] -0.012 | [5] -0.048 | [6] -0.003 | [7] -0.029 | [8] -0.004 | [9] 0.006 | [10] -0.01

KCT2 (UniProt Q8NC54)
inactive: [1] 0.025 | [2] 0.018 | [3] 0.038 | [4] -0.076 | [5] -0.015 | [6] 0.008 | [7] -0.034 | [8] -0.025 | [9] 0.004 | [10] -0.024

INTS10 (UniProt Q9NVR2)
inactive: [1] 0.079 | [2] 0.021 | [3] 0.01 | [4] -0.02 | [5] -0.023 | [6] 0.036 | [7] 0 | [8] 0.002 | [9] -0.014 | [10] 0.036

ILRUN (UniProt Q9H6K1)
Sequence of UniProt Q9H6K1 (Q9H6K1 whole entry, looked up): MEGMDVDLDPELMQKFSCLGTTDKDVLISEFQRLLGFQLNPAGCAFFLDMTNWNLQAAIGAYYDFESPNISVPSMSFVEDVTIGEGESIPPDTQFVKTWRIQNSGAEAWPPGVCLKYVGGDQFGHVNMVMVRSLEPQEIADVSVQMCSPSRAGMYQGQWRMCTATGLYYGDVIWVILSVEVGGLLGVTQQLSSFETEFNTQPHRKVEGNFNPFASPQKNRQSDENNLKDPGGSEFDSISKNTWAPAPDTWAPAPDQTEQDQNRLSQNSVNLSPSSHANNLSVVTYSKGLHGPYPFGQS
inactive: [1] -0.002 | [2] -0.011 | [3] 0.001 | [4] -0.019 | [5] 0.007 | [6] 0.035 | [7] -0.03 | [8] 0.009 | [9] 0.018 | [10] 0.02

KCTD20 (UniProt Q7Z5Y7)
inactive: [1] 0.109 | [2] 0.071 | [3] 0.099 | [4] -0.009 | [5] 0.044 | [6] 0.062 | [7] 0.034 | [8] -0.001 | [9] 0.105 | [10] -0.051

HSPA8 (UniProt P11142)
inactive: [1] -0.02 | [2] -0.002 | [3] -0.015 | [4] -0.003 | [5] 0.001 | [6] -0.022 | [7] 0.005 | [8] -0.013 | [9] -0.002 | [10] 0.009
